In PubChem BioAssay:

assay: small molecules captured by biotinylated probe aFGF10 – biochemical, small-molecule microarray, fluorescence 635/667, stem cell growth factor project, primary screen (AID 1071); details: higher = more signal;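 note: score merges 667 nm spot intensity and signal to noise from triplicate slides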

Going from `CC(C)c1ccc(NN2C(C(O)C(C)c3ccccc3)C=CC3C(=O)N(c4ccccc4)C(=O)C32)cc1` (stereo not drawn) to `N#Cc1ccc(NN2C(C(O)c3ccc(B(O)O)cc3)C=CC3CN(c4ccccc4)C(=O)C32)cc1` (stereo not drawn), the composite z-score falls from 1.08 to 0.0196.

Going from `Cc1ccc(S(=O)(=O)N2[C@@H](c3ccccc3)C(C(=O)O)=C[C@H]2C(C)(C)C)cc1` to `CCOC(=O)C1=CC[C@@H](c2ccccc2)N(S(=O)(=O)c2ccc(C)cc2)[C@@H]1C#N`, the composite z-score falls from 0.611 to 0.388.

Compared with `COCCOC(=O)N1C(=O)[C@@]2(c3cc(C#CCC(C(=O)OC)C(=O)OC)ccc31)[C@H](C(=O)N1CCc3cc(OC)c(OC)cc3C1)[C@H]1C(=O)O[C@H](c3ccccc3)[C@H](c3ccccc3)N1[C@@H]2c1ccccc1OCCO`, `COCCOC(=O)N1C(=O)[C@@]2(c3cc(C#CCC(C(=O)OC)C(=O)OC)ccc31)[C@H](c1ccc(O)cc1)N1[C@H](c3ccccc3)[C@H](c3ccccc3)OC(=O)[C@H]1[C@@H]2C(=O)N1CCc2cc(OC)c(OC)cc2C1` is higher in composite z-score: 0.375 for the first, 0.818 for the second.

First: CN(C)CCCC[C@@H]1NC(=O)[C@H]2C[C@@H](C(=O)NCCCCCCNC(=O)CS)[C@@H](c3cccc(OCCO)c3)N2C1=O
Second: COCCCNC(=O)[C@@]1(CCC(=O)OC(C)(C)C)N=C(c2ccc(OCCCO)cc2)O[C@H]1c1ccccc1
The composite z-score of the first is lower: -0.217 for the first, 0.186 for the second.

First: COc1cc2c(cc1O)C(C)N(Cc1sc3ccccc3c1Cl)CC2 (stereo not drawn)
Second: C=C[C@H](OC)[C@@H](O)c1ccc(OC)c(O)c1
The composite z-score of the first is lower: -0.563 for the first, -0.248 for the second.

First: CCOC(=O)C1=CCC(c2ccncc2)N(S(=O)(=O)c2ccc(C)cc2)C1 (stereo not drawn)
Second: CCN1C(=O)C2CC(=O)C3C(CN(S(=O)(=O)c4ccc(C)cc4)C3c3ccc(C)cc3)C2C1=O (stereo not drawn)
The composite z-score of the first is higher: 1.03 for the first, 0.183 for the second.

Compared with `COC(=O)[C@@]1(Cc2ccc(F)cc2)[C@H]2c3cc(C(=O)N4CCCC4)n(Cc4ccc(C(F)(F)F)nc4)c3C[C@H]2CN1C(=O)c1ccccc1`, `COC(=O)C1=CC(c2ccc(CO)cc2)=CC(C2CC2)N(Cc2cc3c(cc2Br)OCO3)C=C1C(=O)OC` (stereo not drawn) is higher in composite z-score: 0.0812 for the first, 1.25 for the second.

Compared with `CC(C)(C)OC(=O)CC[C@@]1(C(N)=O)N=C(c2ccc(OCCCO)cc2)O[C@@H]1c1ccccc1CN=[N+]=[N-]`, `C=CCNC(=O)[C@H]1[C@@H]2C(=O)O[C@@H](c3ccccc3)[C@@H](c3ccccc3)N2[C@@H](c2ccc(OCCO)cc2)[C@]12C(=O)N(C(=O)OCCOC)c1ccc(C#CCC(C(=O)OC)C(=O)OC)cc12` is higher in composite z-score: 0.712 for the first, 1.1 for the second.

Compared with `C=CCOC(=O)[C@H]1[C@@H]2C(=O)O[C@@H](c3ccccc3)[C@@H](c3ccccc3)N2[C@@H](c2ccc(OCCOC(=O)[C@@H]3C[C@@H]4C(=O)N[C@@H](Cc5ccccc5)C(=O)N4[C@@H]3c3ccc(O)cc3)cc2)[C@]12C(=O)Nc1ccc(I)cc12`, `COC(=O)C(CC#Cc1ccc2c(c1)[C@]1(C(=O)N2)[C@H](C(=O)NC[C@H](O)c2ccccc2)[C@H]2C(=O)O[C@H](c3ccccc3)[C@H](c3ccccc3)N2[C@@H]1c1ccc(O)cc1)C(=O)OC` is lower in composite z-score: 0.449 for the first, -0.199 for the second.

Going from `C=C(C)C1CN([C@H](CO)c2ccccc2)C(=O)/C1=C\c1ccccc1` (stereo partly drawn) to `CN1C2C=C(c3ccc(CO)cc3)C(C3C(=O)N(C(N)=O)C(=O)C32)C1C1CC1` (stereo not drawn), the composite z-score falls from 0.305 to -0.0401.

First: C=C(COC)C(=O)CC[C@H](OC(C)=O)c1ccc(CO)o1
Second: O=C(NCCN1CCOCC1)[C@@H]1c2ccccc2C(=O)N(CC23CC4CC(CC(C4)C2)C3)[C@H]1c1ccc(CO)cc1
The composite z-score of the first is lower: 0.265 for the first, 0.734 for the second.

In the case of `CC[C@@H](O[Si](C#C[Si](C(C)C)(C(C)C)C(C)C)(C(C)C)C(C)C)c1cn(Cc2cccc(Cl)c2)nn1`, the composite z-score was 0.238.
